From PubChem BioAssay AID1259343 (VanderVen Lab, College of Veterinary Medicine, Cornell …, 2017)
Hit rate of the full screen: of about 6,200 compounds, about 2,900 (47%) were called active. The set was probably picked from earlier hits. The list shows a part of the results. A number with no mark means an inactive call. Rule as the data show it: active = inhibition above about 50%; inactive = the rest.

Assay: Mycobacterium tuberculosis growth inhibition, primary screen (AID 1259343)
Details: inhibition: at 10 µM, hits give high values; outcome: 10 uM
With O=C(NCc1ccccc1)c1cccc(OC2CCN(C3Cc4ccccc4C3)CC2)c1 the inhibition was 82.7% (active).
Compound Cc1cc(C)cc(CN2CCC(CCc3ccc(C(F)(F)F)cc3)CC2)c1 has an inhibition of -22.4%.
For O=[N+]([O-])c1ccc(N2CCNCC2)cc1NC1C2CC3CC(C2)CC1C3 (centres undefined), the inhibition was 83.1% (active).
Compound COc1ccccc1NC(=O)c1ccc2noc(-c3ccccc3)c2c1 has an inhibition of 42.1%.
CN(C1CCCCC1)S(=O)(=O)c1ccc2ccccc2c1 showed an inhibition of 38.7%.
O=S(=O)(Nc1c(F)cccc1F)c1cccc(Br)c1 gave an inhibition of 4.09%.
In the case of Cc1ccc(Cl)c2sc(N3CCNCC3)nc12, the inhibition is reported as 100% (active).
CCOc1ccc(OCCOc2ccc([N+](=O)[O-])cc2)cc1 showed an inhibition of 26.5%.
In the case of COc1ccc2c(c1)CCc1c(-c3ccc(C(=O)NCCCSC)cc3)n[nH]c1-2, the inhibition is reported as 95.5% (active).
CCOc1ncccc1C(=O)NCc1ccc(C)c(F)c1 gave an inhibition of 35.2%.
In the case of Cc1ccc(COc2ccc(/C=N\NC(=O)CN3CCCCC3)cc2)cc1, the inhibition is reported as 83.3% (active).
Work on Fc1cccc(CSc2ncnc3c2nnn3Cc2ccccc2F)c1 yielded an inhibition of 29.2%.
For Cc1ccc(NC(=O)CCn2nc3ccccn3c2=O)cc1F, the inhibition was 57.8% (active).
For NC(COCc1ccccc1)c1csc(Nc2nncc3ccccc23)n1 (centres undefined), the inhibition was 71% (active).
CCN(CC)c1n[nH]c(-c2cccc(Cl)c2)n1 gave an inhibition of -6.42%.
In the case of Cc1ccc(CN(C)Cc2nc(CC3CC3)no2)o1, the inhibition is reported as “inactive”.
In the case of O=C(NC1CCCC1)c1ccc(Br)o1, the inhibition is reported as -20.8%.
For COc1cccc(Oc2ccc(C(F)(F)F)cc2NC(C)=O)c1, the inhibition was 82.6% (active).
For Cc1nc(Cc2noc(CC3CC4CCC3C4)n2)no1 (centres undefined), the inhibition was 66.8% (active).
With Cc1c(C(=O)NCc2ccc(C(F)(F)F)cc2)sc(=O)n1Cc1ccc(F)cc1 the inhibition was 20.5%.
For O=S(=O)(Nc1ccc(Br)c(C(F)(F)F)c1)c1ccc(F)cc1, the inhibition was 81.1% (active).
Cc1nc(NC(=O)C2CC2)sc1Cc1ccccc1Cl gave an inhibition of 32.1%.
In the case of NC1=NC(=O)C(CC(=O)Nc2ccc(SC(F)(F)C(F)(F)C(F)(F)F)cc2)S1 (centres undefined), the inhibition is reported as 35.5%.
In the case of CCOc1ccc(Nc2nc(-c3c(C)nc4ccccn34)cs2)cc1, the inhibition is reported as 61.2% (active).
With CN(C)C=NC1=NN(c2ccccc2)CC1 the inhibition was -0.55%.
With CC1=CC(=NN=c2sc3ccccc3n2C)CC(C)(C)C1 the inhibition was 95% (active).
With CN(C)C(=O)N1CCC(C(=O)Nc2ccc(Oc3ccccc3)cc2)CC1 the inhibition was 81.9% (active).
With Cc1cccc(Cn2nc(-c3ccc(F)cc3)c3sc(C)nc3c2=O)c1 the inhibition was 94% (active).
CCCCSC1=C(C#N)C(=O)NC(C)S1 (centres undefined) gave an inhibition of 27.6%.
For c1ccc2sc(CSc3nc4ccccc4s3)nc2c1, the inhibition was 95.9% (active).
In the case of CC(C)(C)C(=O)/C=c1/[nH]c(=O)/c(=C/c2ccc(F)c(Br)c2)s1, the inhibition is reported as 101% (active).
CC(C)Cc1csc2nc(Cc3cccs3)[nH]c(=O)c12 gave an inhibition of 42%.
In the case of O=C(NC(=S)NC1C2CC3CC(C2)CC1C3)c1cccs1 (centres undefined), the inhibition is reported as 56.9% (active).
For CN(C(=O)CSc1nc2sc3c(c2c(=O)[nH]1)CCCC3)C1CCCCC1, the inhibition was 93.2% (active).
For CC(=O)c1cccc(CN2CCC(C(=O)Nc3ccc(Oc4cccnc4)cc3)CC2)c1, the inhibition was “inactive”.
With O=C(Nc1ccc(N2CCCCC2)cc1)c1ccc(Cl)s1 the inhibition was 94% (active).
Compound O=C(c1ccc(Oc2ccc(Cl)cc2)c(F)c1)N1CCC(O)CC1 has an inhibition of 5.66%.
In the case of c1cncc(COC2CCCN(Cc3nc(-c4ccc5c(c4)OCO5)no3)C2)c1 (centres undefined), the inhibition is reported as 75.8% (active).
For C/C(=C/C(=O)NCCc1ccccc1F)CCc1ccccc1, the inhibition was 23.7%.
In the case of O=c1[nH]cc(CNCc2ccccc2)c(=O)[nH]1, the inhibition is reported as 101% (active).
For Cc1ccc(-c2ncc(C(=O)NC(C)C)s2)c(C)c1, the inhibition was 61.8% (active).
Cc1oc(-c2ccc(F)cc2F)nc1CN(C)Cc1ccccc1C(F)(F)F gave an inhibition of 30.1%.
Compound CC(=O)c1ccc(-c2ccc(Br)s2)cc1 has an inhibition of 37%.
In the case of CCCOC(=O)COc1ccc2c(oc(=O)c3ccccc32)c1C, the inhibition is reported as 84% (active).
In the case of COc1ccc(-c2cnc(CN(C)c3ccccc3F)o2)cc1, the inhibition is reported as 83.9% (active).
For Cc1ccc(S(=O)(=O)N(C)CCOc2ccccc2C)s1, the inhibition was 55.1% (active).
With CN(Cc1nc(-c2ccc3c(c2)OCO3)no1)CC1COc2ccccc2O1 (centres undefined) the inhibition was “inactive”.
Work on Cc1cc(C)cc(NC(=O)CSc2nccn(-c3ccc(F)cc3)c2=O)c1 yielded an inhibition of 48.7%.
Work on N#Cc1cccc(CSc2n[nH]c(=O)n2C2CC2)c1 yielded an inhibition of 3.74%.
With COc1ccccc1CC(=O)N1CCC(n2nc(-c3ccccc3)cc2-c2ccccc2)CC1 the inhibition was 59.7% (active).
With Oc1c(Br)cc(C=NNc2ccccn2)cc1Br the inhibition was 97.7% (active).
With O=c1ccc(-c2cccc(Br)c2)nn1Cc1cccc(F)c1 the inhibition was 48.5%.
In the case of O=C1NC(c2sc3ccccc3c2Cl)Nc2ccccc21 (centres undefined), the inhibition is reported as 28.9%.
In the case of O=C(Nc1ccc(Oc2ccccc2)nc1)C1CCN(C(=O)c2cccs2)CC1, the inhibition is reported as 77.1% (active).
For Cc1cc(NC(=O)c2cccs2)n(-c2nc(C)c(C)c(=O)[nH]2)n1, the inhibition was 98.8% (active).
In the case of CCN(CC)S(=O)(=O)c1ccc(N=Nc2c(C)nn(-c3ccccc3)c2N)cc1, the inhibition is reported as 25.3%.
With CCc1c(C)nc(-n2nc(C)cc2NC(=O)c2cccs2)[nH]c1=O the inhibition was 101% (active).
In the case of Cc1ccc(-c2nnn(Cc3cc(C)on3)n2)cc1, the inhibition is reported as 57.2% (active).
O=C1c2cccc3cccc(c23)C(=O)N1CCCCCc1n[nH]c(=S)o1 gave an inhibition of 29.7%.
For Cc1cccc2sc(NC(=O)C3CC4CCC3C4)nc12 (centres undefined), the inhibition was 85.8% (active).
Compound CCN=c1scc(-c2ccco2)n1N=Cc1ccc2c(c1)OCO2 has an inhibition of 23.9%.
For CCN=c1scc(-c2ccc3c(c2)OCCO3)n1N=Cc1cc(C)ccc1C, the inhibition was 87.5% (active).
For O=C(Nc1nc(OCC(F)(F)F)cnc1-c1ccc(Cl)cc1Cl)c1ccco1, the inhibition was 64.5% (active).
Compound N#Cc1ccc(Nc2ccc(Cl)cc2)cc1 has an inhibition of 3.65%.
Cn1cccc1C1CCCCCN1C(=O)c1ccc(NC2CC2)nc1 (centres undefined) gave an inhibition of -11.4%.
Work on O=C(CSC1=NS(=O)(=O)c2ccccc2N1)Nc1ccccc1 yielded an inhibition of 31.9%.
C=C(C)CN(CC)c1nc(N)c(C#N)c(C(C#N)Cc2ccc(C)cc2)c1C#N (centres undefined) gave an inhibition of 21.1%.
For COc1ccc(-c2cc(C(=O)NN=Cc3ccc(Br)cc3)[nH]n2)cc1, the inhibition was 36.8%.
For Cc1cc(C)c(Cn2ccnc2CN(C(=O)c2ccc(F)cc2)C2CC2)c(C)c1, the inhibition was 51.5% (active).
With Cc1ccc(C)c(Oc2cc(-n3ncc(Cl)c(Cl)c3=O)nc(C)n2)c1 the inhibition was 101% (active).
For CC(C)n1nccc1-c1nnc(NC(=O)c2ccccc2)o1, the inhibition was 100% (active).
With CN(Cc1nc(COc2ccccc2)no1)CC1(c2ccccc2)CC1(C)C (centres undefined) the inhibition was 42.2%.
Work on Cc1cc(=O)[nH]c(SCc2cc(-c3ccco3)on2)c1C#N yielded an inhibition of 20.5%.
For COC(=O)c1ccc(NC(=O)CCc2ccncc2)cc1C, the inhibition was 92.8% (active).
With N#Cc1c(Cl)nsc1NCCC1CC2CCC1C2 (centres undefined) the inhibition was 96.1% (active).
With O=C(NCCc1ccc(C(F)(F)F)cc1)NCCc1cccs1 the inhibition was 31.3%.
In the case of Cc1nnsc1C(=O)N1CCCC(C(=O)Nc2cccc(-c3ccc(F)cc3)c2)C1 (centres undefined), the inhibition is reported as 17.2%.
C=CCOc1ccccc1CN(C(=O)CCl)c1ccc2c(c1)OCCO2 gave an inhibition of 37.2%.
In the case of O=C(O)COc1c(I)cc(Cl)c2cccnc12, the inhibition is reported as 94.3% (active).
In the case of COc1ccc(NCc2nn(CC(=O)c3ccc(Br)cc3)c3[n+]2CCCCC3)cc1, the inhibition is reported as 17.7%.
For COc1ccc(-c2noc(CSc3nnnn3C3CCCC3)n2)cc1, the inhibition was 41%.
CN(C1CCCCC1)S(=O)(=O)NCC1Cc2ccccc2O1 (centres undefined) gave an inhibition of -12.8%.
For CC(NC(=O)CCl)c1cccc2ccccc12 (centres undefined), the inhibition was 86.2% (active).
For CC(NC(=O)CCc1nnc(Cc2ccc(-c3ccccc3)cc2)o1)c1ccccc1 (centres undefined), the inhibition was 37.7%.
For O=C(NCc1ccc(OC(F)F)cc1)c1ccc(Cl)cc1, the inhibition was 85.9% (active).
CN(CC(=O)Nc1sc2c(c1C#N)CCCCC2)Cc1ccco1 showed an inhibition of 49.1%.
Compound O=S(=O)(Nc1nc2c(ccc3ccccc32)s1)c1ccc(Cl)s1 has an inhibition of 22.8%.
For CCc1c(C)nc(-n2nc(C)cc2NC(=O)C(CC)c2ccccc2)[nH]c1=O (centres undefined), the inhibition was 12.6%.
Work on Cc1ncc(CNC(=O)N2CCC(C(C)C)CC2)s1 yielded an inhibition of -9.36%.
For O=C(NC1CCC(c2ccccc2)CC1)c1n[nH]c2ccccc12 (centres undefined), the inhibition was 25.1%.
In the case of O=C1N(c2ccc3c(c2)OCO3)C(c2cccc(F)c2)C1(F)F (centres undefined), the inhibition is reported as 27%.
With Cc1nc(-n2nc(-c3cccs3)cc2NC(=O)c2ccccc2Cl)[nH]c(=O)c1C the inhibition was 61% (active).
With O=C(C=Cc1ccco1)NC12CC3CC(CC(C3)C1)C2 the inhibition was 67.6% (active).
Compound CN=c1scc(-c2ccc(F)cc2)n1N=C(C)c1ccncc1 has an inhibition of 18.1%.
In the case of CC(C)NC(=O)CC1(C(=O)Nc2ccc(-c3ccccc3)cc2)CCCC1, the inhibition is reported as 91.1% (active).
In the case of Cc1nc(C(C)C)sc1C(=O)Nc1nc2ccccc2[nH]1, the inhibition is reported as 100% (active).
In the case of O=C1CSC(=NN=Cc2cc(Br)ccc2O)N1, the inhibition is reported as 102% (active).
O=C(C=Cc1ccc2c(c1)OCO2)c1ccc(Br)cc1 showed an inhibition of -39.3%.
Compound Fc1ccc(OCc2nc(CSc3nnnn3C3CC3)cs2)cc1 has an inhibition of 4.6%.
